# Assay results: PMC11006913
# Residue numbers refer to the chain shown, from its start.
# Legend:
# Test in all cases: PBM; 200 nM protein, PBS
# Settings in all cases: dsDNA, one strand shown
# [1] = biological target: HOXB9 (Homo sapiens, UniProt P17482 171-250, T197M)
# [2] = biological target: HOXC9 (Homo sapiens, UniProt P31274 178-260, K195R)
# [3] = biological target: T1, VENTX (Homo sapiens, UniProt O95231 78-163)
# T1 sequence: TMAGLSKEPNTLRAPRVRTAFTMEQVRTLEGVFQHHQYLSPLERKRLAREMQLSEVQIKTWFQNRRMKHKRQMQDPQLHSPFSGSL
# [4] = biological target: T2, PAX4 (Homo sapiens, UniProt O43316 9-242, R200K)
# T2 sequence: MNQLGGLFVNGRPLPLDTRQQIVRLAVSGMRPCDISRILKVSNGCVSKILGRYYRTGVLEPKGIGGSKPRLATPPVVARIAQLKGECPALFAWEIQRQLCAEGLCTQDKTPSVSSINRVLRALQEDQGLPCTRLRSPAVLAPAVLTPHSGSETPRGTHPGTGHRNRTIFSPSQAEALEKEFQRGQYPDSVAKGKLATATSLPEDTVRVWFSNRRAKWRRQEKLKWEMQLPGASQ
# [5] = biological target: T3, VENTX (Homo sapiens, UniProt O95231 78-163, Y115F)
# T3 sequence: T1 sequence with Y38F
# [6] = biological target: T4, PAX4 (Homo sapiens, UniProt O43316 9-242)
# T4 sequence: T2 sequence with K192R
# [7] = biological target: HOXB9 (Homo sapiens, UniProt P17482 171-250)
# [8] = biological target: T5, PAX4 (Homo sapiens, UniProt O43316 9-242, R200Q)
# T5 sequence: T2 sequence with K192Q
# [9] = biological target: HOXC9 (Homo sapiens, UniProt P31274 178-260, R193K)
# [10] = biological target: HOXA2 (Homo sapiens, UniProt O43364 129-215, R185K)
# [11] = biological target: T6, PAX4 (Homo sapiens, UniProt O43316 9-242, F177V)
# T6 sequence: T2 sequence with F169V, K192R
# [12] = biological target: HOXC10 (Homo sapiens, UniProt Q9NYD6 254-340, K271E)
# [13] = biological target: T7, PAX4 (Homo sapiens, UniProt O43316 9-242, F177Y)
# T7 sequence: T2 sequence with F169Y, K192R
# [14] = biological target: VAX1 (Homo sapiens, UniProt Q5SQQ9 86-172)
# [15] = biological target: HOXB9 (Homo sapiens, UniProt P17482 171-250, R186Q)
# [16] = biological target: HOXC9 (Homo sapiens, UniProt P31274 178-260, R222W)
# [17] = biological target: T8, PAX4 (Homo sapiens, UniProt O43316 9-242, R227W)
# T8 sequence: T2 sequence with K192R, R219W
# [18] = biological target: HOXA2 (Homo sapiens, UniProt O43364 129-215, Y150S)
# [19] = biological target: HOXA2 (Homo sapiens, UniProt O43364 129-215)
# Sequence of HOXA2 (Homo sapiens, UniProt O43364 129-215) (O43364 129-215): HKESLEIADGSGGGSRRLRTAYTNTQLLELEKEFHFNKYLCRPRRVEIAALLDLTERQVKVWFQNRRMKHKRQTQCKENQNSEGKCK
# Sequence of HOXB9 (Homo sapiens, UniProt P17482 171-250, R186Q) (P17482 171-250 R186Q): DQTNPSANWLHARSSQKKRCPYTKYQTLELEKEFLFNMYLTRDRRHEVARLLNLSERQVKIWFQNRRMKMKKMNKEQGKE
# Sequence of HOXB9 (Homo sapiens, UniProt P17482 171-250, T197M) (P17482 171-250 T197M): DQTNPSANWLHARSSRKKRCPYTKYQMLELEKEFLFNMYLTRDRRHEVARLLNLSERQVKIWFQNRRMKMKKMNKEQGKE
# Sequence of HOXA2 (Homo sapiens, UniProt O43364 129-215, R185K) (O43364 129-215 R185K): as the sequence (O43364 129-215) above, with R57K counted along it
# Sequence of HOXA2 (Homo sapiens, UniProt O43364 129-215, Y150S) (O43364 129-215 Y150S): as the sequence (O43364 129-215) above, with Y22S counted along it
# Sequence of HOXB9 (Homo sapiens, UniProt P17482 171-250) (P17482 171-250): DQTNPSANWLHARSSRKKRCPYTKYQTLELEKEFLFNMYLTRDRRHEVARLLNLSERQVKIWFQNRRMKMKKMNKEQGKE
# Sequence of HOXC10 (Q9NYD6 254-340 K271E): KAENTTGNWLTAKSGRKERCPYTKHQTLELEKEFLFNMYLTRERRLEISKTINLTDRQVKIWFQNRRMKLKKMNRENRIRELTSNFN
# Sequence of VAX1 (Q5SQQ9 86-172): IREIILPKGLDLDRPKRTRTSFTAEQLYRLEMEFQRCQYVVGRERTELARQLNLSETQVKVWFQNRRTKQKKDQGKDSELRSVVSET
# Sequence of HOXC9 (Homo sapiens, UniProt P31274 178-260, K195R) (P31274 178-260 K195R): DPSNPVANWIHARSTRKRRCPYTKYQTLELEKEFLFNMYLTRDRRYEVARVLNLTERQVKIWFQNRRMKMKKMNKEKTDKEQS
# Sequence of HOXC9 (Homo sapiens, UniProt P31274 178-260, R222W) (P31274 178-260 R222W): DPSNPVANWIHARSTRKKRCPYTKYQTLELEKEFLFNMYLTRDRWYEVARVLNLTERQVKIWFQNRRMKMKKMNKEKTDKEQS
# Sequence of HOXC9 (Homo sapiens, UniProt P31274 178-260, R193K) (P31274 178-260 R193K): as the sequence (P31274 178-260 R222W) above, with R16K, W45R counted along it
sequence,measurement,setting,value
ATCAATTA,binding signal,[1],"10.1 upbm affinity estimate (log intensity, higher = more binding, comparable within an allelic series)"
same,binding signal,[2],"12.5 upbm affinity estimate (log intensity, higher = more binding, comparable within an allelic series)"
same,binding signal,[3],"12.7 upbm affinity estimate (log intensity, higher = more binding, comparable within an allelic series)"
same,binding signal,[4],"11.8 upbm affinity estimate (log intensity, higher = more binding, comparable within an allelic series)"
same,binding signal,[5],"11.8 upbm affinity estimate (log intensity, higher = more binding, comparable within an allelic series)"
same,binding signal,[6],"12.4 upbm affinity estimate (log intensity, higher = more binding, comparable within an allelic series)"
same,binding signal,[7],"11.7 upbm affinity estimate (log intensity, higher = more binding, comparable within an allelic series)"
same,binding signal,[8],"12.2 upbm affinity estimate (log intensity, higher = more binding, comparable within an allelic series)"
same,binding signal,[9],"12.6 upbm affinity estimate (log intensity, higher = more binding, comparable within an allelic series)"
same,binding signal,[10],"13.6 upbm affinity estimate (log intensity, higher = more binding, comparable within an allelic series)"
same,binding signal,[11],"10.7 upbm affinity estimate (log intensity, higher = more binding, comparable within an allelic series)"
same,binding signal,[12],"11.9 upbm affinity estimate (log intensity, higher = more binding, comparable within an allelic series)"
same,binding signal,[13],"11.2 upbm affinity estimate (log intensity, higher = more binding, comparable within an allelic series)"
same,binding signal,[14],"13.3 upbm affinity estimate (log intensity, higher = more binding, comparable within an allelic series)"
same,binding signal,[15],"11.5 upbm affinity estimate (log intensity, higher = more binding, comparable within an allelic series)"
same,binding signal,[16],"11.1 upbm affinity estimate (log intensity, higher = more binding, comparable within an allelic series)"
same,binding signal,[17],"11 upbm affinity estimate (log intensity, higher = more binding, comparable within an allelic series)"
same,binding signal,[18],"10.9 upbm affinity estimate (log intensity, higher = more binding, comparable within an allelic series)"
same,binding signal,[19],"12.7 upbm affinity estimate (log intensity, higher = more binding, comparable within an allelic series)"
ATAATTAG,binding signal,[1],"10.2 upbm affinity estimate (log intensity, higher = more binding, comparable within an allelic series)"
same,binding signal,[3],"12.9 upbm affinity estimate (log intensity, higher = more binding, comparable within an allelic series)"
same,binding signal,[4],"12 upbm affinity estimate (log intensity, higher = more binding, comparable within an allelic series)"
same,binding signal,[5],"12.3 upbm affinity estimate (log intensity, higher = more binding, comparable within an allelic series)"
same,binding signal,[6],"12.7 upbm affinity estimate (log intensity, higher = more binding, comparable within an allelic series)"
same,binding signal,[8],"12.6 upbm affinity estimate (log intensity, higher = more binding, comparable within an allelic series)"
same,binding signal,[10],"13.8 upbm affinity estimate (log intensity, higher = more binding, comparable within an allelic series)"
same,binding signal,[11],"10.8 upbm affinity estimate (log intensity, higher = more binding, comparable within an allelic series)"
same,binding signal,[12],"11.8 upbm affinity estimate (log intensity, higher = more binding, comparable within an allelic series)"
same,binding signal,[13],"11.3 upbm affinity estimate (log intensity, higher = more binding, comparable within an allelic series)"
same,binding signal,[14],"13.8 upbm affinity estimate (log intensity, higher = more binding, comparable within an allelic series)"
same,binding signal,[17],"11.3 upbm affinity estimate (log intensity, higher = more binding, comparable within an allelic series)"
same,binding signal,[18],"11 upbm affinity estimate (log intensity, higher = more binding, comparable within an allelic series)"
same,binding signal,[19],"13.1 upbm affinity estimate (log intensity, higher = more binding, comparable within an allelic series)"
CAATTACC,binding signal,[5],"11.5 upbm affinity estimate (log intensity, higher = more binding, comparable within an allelic series)"
same,binding signal,[10],"13.1 upbm affinity estimate (log intensity, higher = more binding, comparable within an allelic series)"
same,binding signal,[14],"12.8 upbm affinity estimate (log intensity, higher = more binding, comparable within an allelic series)"
AAATTAAT,binding signal,[1],"10.1 upbm affinity estimate (log intensity, higher = more binding, comparable within an allelic series)"
same,binding signal,[2],"12.6 upbm affinity estimate (log intensity, higher = more binding, comparable within an allelic series)"
same,binding signal,[4],"11.9 upbm affinity estimate (log intensity, higher = more binding, comparable within an allelic series)"
same,binding signal,[6],"12.4 upbm affinity estimate (log intensity, higher = more binding, comparable within an allelic series)"
same,binding signal,[7],"11.8 upbm affinity estimate (log intensity, higher = more binding, comparable within an allelic series)"
same,binding signal,[8],"12.4 upbm affinity estimate (log intensity, higher = more binding, comparable within an allelic series)"
same,binding signal,[9],"12.5 upbm affinity estimate (log intensity, higher = more binding, comparable within an allelic series)"
same,binding signal,[11],"10.7 upbm affinity estimate (log intensity, higher = more binding, comparable within an allelic series)"
same,binding signal,[13],"11.2 upbm affinity estimate (log intensity, higher = more binding, comparable within an allelic series)"
same,binding signal,[14],"12.7 upbm affinity estimate (log intensity, higher = more binding, comparable within an allelic series)"
same,binding signal,[15],"11.5 upbm affinity estimate (log intensity, higher = more binding, comparable within an allelic series)"
same,binding signal,[17],"11.1 upbm affinity estimate (log intensity, higher = more binding, comparable within an allelic series)"
CCAATTAA,binding signal,[1],"10 upbm affinity estimate (log intensity, higher = more binding, comparable within an allelic series)"
same,binding signal,[3],"12.9 upbm affinity estimate (log intensity, higher = more binding, comparable within an allelic series)"
same,binding signal,[4],"11.8 upbm affinity estimate (log intensity, higher = more binding, comparable within an allelic series)"
same,binding signal,[5],"11.8 upbm affinity estimate (log intensity, higher = more binding, comparable within an allelic series)"
same,binding signal,[6],"12.3 upbm affinity estimate (log intensity, higher = more binding, comparable within an allelic series)"
same,binding signal,[8],"12.4 upbm affinity estimate (log intensity, higher = more binding, comparable within an allelic series)"
same,binding signal,[10],"13.1 upbm affinity estimate (log intensity, higher = more binding, comparable within an allelic series)"
same,binding signal,[11],"10.6 upbm affinity estimate (log intensity, higher = more binding, comparable within an allelic series)"
same,binding signal,[12],"11.9 upbm affinity estimate (log intensity, higher = more binding, comparable within an allelic series)"
same,binding signal,[13],"11.1 upbm affinity estimate (log intensity, higher = more binding, comparable within an allelic series)"
same,binding signal,[14],"13 upbm affinity estimate (log intensity, higher = more binding, comparable within an allelic series)"
same,binding signal,[15],"11.4 upbm affinity estimate (log intensity, higher = more binding, comparable within an allelic series)"
same,binding signal,[16],"11.1 upbm affinity estimate (log intensity, higher = more binding, comparable within an allelic series)"
same,binding signal,[17],"11 upbm affinity estimate (log intensity, higher = more binding, comparable within an allelic series)"
same,binding signal,[18],"10.8 upbm affinity estimate (log intensity, higher = more binding, comparable within an allelic series)"
same,binding signal,[19],"12.2 upbm affinity estimate (log intensity, higher = more binding, comparable within an allelic series)"
ATAATTGA,binding signal,[1],"9.97 upbm affinity estimate (log intensity, higher = more binding, comparable within an allelic series)"
same,binding signal,[8],"11.9 upbm affinity estimate (log intensity, higher = more binding, comparable within an allelic series)"
same,binding signal,[13],"11 upbm affinity estimate (log intensity, higher = more binding, comparable within an allelic series)"
ACCAATTA,binding signal,[1],"9.73 upbm affinity estimate (log intensity, higher = more binding, comparable within an allelic series)"
same,binding signal,[3],"12.8 upbm affinity estimate (log intensity, higher = more binding, comparable within an allelic series)"
same,binding signal,[4],"11.6 upbm affinity estimate (log intensity, higher = more binding, comparable within an allelic series)"
same,binding signal,[5],"11.8 upbm affinity estimate (log intensity, higher = more binding, comparable within an allelic series)"
same,binding signal,[6],"12.2 upbm affinity estimate (log intensity, higher = more binding, comparable within an allelic series)"
same,binding signal,[7],"11.1 upbm affinity estimate (log intensity, higher = more binding, comparable within an allelic series)"
same,binding signal,[8],"12.1 upbm affinity estimate (log intensity, higher = more binding, comparable within an allelic series)"
same,binding signal,[10],"13.2 upbm affinity estimate (log intensity, higher = more binding, comparable within an allelic series)"
same,binding signal,[11],"10.5 upbm affinity estimate (log intensity, higher = more binding, comparable within an allelic series)"
same,binding signal,[13],"10.8 upbm affinity estimate (log intensity, higher = more binding, comparable within an allelic series)"
same,binding signal,[14],"12.8 upbm affinity estimate (log intensity, higher = more binding, comparable within an allelic series)"
same,binding signal,[15],"10.9 upbm affinity estimate (log intensity, higher = more binding, comparable within an allelic series)"
same,binding signal,[17],"10.8 upbm affinity estimate (log intensity, higher = more binding, comparable within an allelic series)"
same,binding signal,[18],"10.9 upbm affinity estimate (log intensity, higher = more binding, comparable within an allelic series)"
same,binding signal,[19],"12.1 upbm affinity estimate (log intensity, higher = more binding, comparable within an allelic series)"
TAATTGCA,binding signal,[1],"10.2 upbm affinity estimate (log intensity, higher = more binding, comparable within an allelic series)"
same,binding signal,[5],"11.6 upbm affinity estimate (log intensity, higher = more binding, comparable within an allelic series)"
same,binding signal,[10],"13.4 upbm affinity estimate (log intensity, higher = more binding, comparable within an allelic series)"
same,binding signal,[12],"11.8 upbm affinity estimate (log intensity, higher = more binding, comparable within an allelic series)"
same,binding signal,[18],"11 upbm affinity estimate (log intensity, higher = more binding, comparable within an allelic series)"
same,binding signal,[19],"12.3 upbm affinity estimate (log intensity, higher = more binding, comparable within an allelic series)"
CTCAATTA,binding signal,[10],"13 upbm affinity estimate (log intensity, higher = more binding, comparable within an allelic series)"
same,binding signal,[14],"12.9 upbm affinity estimate (log intensity, higher = more binding, comparable within an allelic series)"
same,binding signal,[18],"10.8 upbm affinity estimate (log intensity, higher = more binding, comparable within an allelic series)"
same,binding signal,[19],"12.1 upbm affinity estimate (log intensity, higher = more binding, comparable within an allelic series)"
AATTAACA,binding signal,[1],"9.97 upbm affinity estimate (log intensity, higher = more binding, comparable within an allelic series)"
same,binding signal,[3],"12.4 upbm affinity estimate (log intensity, higher = more binding, comparable within an allelic series)"
same,binding signal,[4],"11.8 upbm affinity estimate (log intensity, higher = more binding, comparable within an allelic series)"
same,binding signal,[5],"11.7 upbm affinity estimate (log intensity, higher = more binding, comparable within an allelic series)"
same,binding signal,[6],"12.5 upbm affinity estimate (log intensity, higher = more binding, comparable within an allelic series)"
same,binding signal,[8],"12.2 upbm affinity estimate (log intensity, higher = more binding, comparable within an allelic series)"
same,binding signal,[10],"13.1 upbm affinity estimate (log intensity, higher = more binding, comparable within an allelic series)"
same,binding signal,[11],"10.8 upbm affinity estimate (log intensity, higher = more binding, comparable within an allelic series)"
same,binding signal,[13],"11.2 upbm affinity estimate (log intensity, higher = more binding, comparable within an allelic series)"
same,binding signal,[14],"12.9 upbm affinity estimate (log intensity, higher = more binding, comparable within an allelic series)"
same,binding signal,[17],"11.2 upbm affinity estimate (log intensity, higher = more binding, comparable within an allelic series)"
same,binding signal,[18],"11 upbm affinity estimate (log intensity, higher = more binding, comparable within an allelic series)"
same,binding signal,[19],"12.2 upbm affinity estimate (log intensity, higher = more binding, comparable within an allelic series)"
AATTAACT,binding signal,[4],"11.7 upbm affinity estimate (log intensity, higher = more binding, comparable within an allelic series)"
same,binding signal,[6],"12.3 upbm affinity estimate (log intensity, higher = more binding, comparable within an allelic series)"
same,binding signal,[8],"12.1 upbm affinity estimate (log intensity, higher = more binding, comparable within an allelic series)"
same,binding signal,[11],"10.5 upbm affinity estimate (log intensity, higher = more binding, comparable within an allelic series)"
same,binding signal,[13],"10.9 upbm affinity estimate (log intensity, higher = more binding, comparable within an allelic series)"
same,binding signal,[17],"10.9 upbm affinity estimate (log intensity, higher = more binding, comparable within an allelic series)"
GACAATTA,binding signal,[1],"9.97 upbm affinity estimate (log intensity, higher = more binding, comparable within an allelic series)"
